This is part of a sample that, as a whole, favours compounds with a hit. Of some 83,000 tested, about 20% had one in any assay.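 Percent growth is the endpoint: 0 to 100 indicates growth inhibition (40 means 60% inhibition), 0 means no net growth, and negative values indicate cell death.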 Values without a mark were called inactive. The source made the active and inactive calls. The calls were made as follows: active = growth percent below 10; inactive = the rest.

The subject of one assay is CCRF-CEM leukemia. Kind of assay: NCI-60 one-dose screen, 48 h (100 = growth as untreated, 0 = no growth, -100 = all killed). Particulars: 10 µM.
For the molecule `Cc1ccc(NC(=O)NC2CCCCC2)cc1`, the growth was 98.9%.

As to `Clc1ccc(Nc2ccnc(NCCNc3ccnc4cc(Cl)ccc34)n2)cc1`, the growth is 1.25% (active).

As to `COc1cc(Nc2ccnc(NCCCNc3ccnc4cc(Cl)ccc34)n2)cc(OC)c1`, the growth is -5.06% (active).

For `c1ccc2c(-c3nc(N4CCOCC4)c4c5c(sc4n3)CCCCCC5)cccc2c1`, the growth was 96.9%.

As for `COc1ccc(S(=O)(=O)Nc2c(/C=C\c3cc(OC)c(OC)c(OC)c3)ccc(OC)c2O)cc1`, the growth was 13.5%.

In the case of `COc1ccc2nc3cc(Cl)ccc3c(NCCNCC(C)O)c2c1` (stereo not drawn), the growth is 19.3%.

`COc1ccc(-c2cc(/C=C3\C(=O)Nc4ccc(Cl)cc43)[nH]n2)cc1OC`: the growth is 72.2%.

Consider `Cc1nc2c(c(=O)[nH]1)OCN(Cc1ccccc1)C2`, for which the growth is 90.5%.

In the case of `COc1cc(NC(=O)c2sc3nc4c(cc3c2N)C(O)CCC4)cc(OC)c1` (stereo not drawn), the growth was 68.7%.

In the case of `CC/C(=C(/c1ccc(OCCN(C)C)cc1)c1ccc(OC(=O)CCCCC(=O)c2c(C)[nH]c(/C=C3\N=C(c4ccc[nH]4)C=C3OC)c2C)cc1)c1ccccc1`, the growth was 9.97% (active).

Regarding `c1ccc(CP(Cc2ccccc2)c2ccccc2)cc1`, the growth was 89.5%.

With `COc1cc(-c2cc(/C=C/C(=O)c3ccc(N)cc3)[nH]n2)cc(OC)c1OC`, the growth was 5.88% (active).

As to `CC(C)(Cl)CCC1=C(Cl)C(=O)c2ccccc2C1=O`, the growth is -33.9% (active).

Take `COc1ccc(-c2nn(-c3cccc(NC(=O)Nc4ccccc4)c3)cc2-c2ccncc2)cc1Cl`: the growth was 11.9%.

For `O=C(c1cccs1)c1ccccc1Cc1ccccc1`, the growth was 93.7%.

Consider `FC(F)(F)c1ccc(-c2cnc(Cl)nc2N2CCC3(CC2)OCCO3)cc1`, for which the growth is 91.1%.

On to `COc1ccc(-c2nsc3c2NC(=O)CC3c2ccc(F)cc2)cc1` (stereo not drawn), for which the growth is 45.3%.

Take `Nc1ccc2c(c1)C1(CCC2)NC(=O)NC1=O` (stereo not drawn): the growth is 96.9%.

As to `O=C(Nc1cccc(-n2cc(-c3ccncc3)c(-c3cc(O)cc(Cl)c3)n2)c1)c1ccc(N2CCOCC2)c(C(F)(F)F)c1`, the growth was 13.1%.

For `COc1cc2cc3c(nc2cc1OC)CCN3Cc1ccc(NC(=O)Nc2cc(C(F)(F)F)cc(C(F)(F)F)c2)cc1`, the growth is 51.7%.

Regarding `COc1ccc(-c2nn(-c3cccc(NC(=O)c4cccc(C(F)(F)F)c4)c3)cc2-c2ccncc2)cc1Cl`, the growth was 7.1% (active).

Regarding `COc1ccc(-c2nc3sccn3c2-c2nc3c([nH]2)C(=O)c2ccccc2C3=O)cc1`, the growth is 79.9%.

Consider `O=C1/C(=C\c2ccccc2)CN(C(=O)c2ccccc2)C/C1=C\c1ccccc1`, for which the growth was -0.797% (active).

As for `CCOC(=O)C1(CC(C)C)CCOC1=O` (stereo not drawn), the growth is 92.2%.

Turning to `CCOC(=O)N1C/C(=C/c2ccc(Cl)cc2)C(=O)/C(=C/c2ccc(Cl)cc2)C1`, the growth was 26%.

Regarding `CCN1CCCC1CNC(=O)c1ncc(-c2ccc(C(F)(F)F)cc2)c(NC2CCCCCC2)n1` (stereo not drawn), the growth was 63.3%.

For `CCOC(=O)N/N=C\C(C)=N\NC(=O)OCC`, the growth is 93.6%.

Turning to `Cc1cc2c(C)c3cc(C)c(N)cc3nc2cc1N`, the growth was 6.08% (active).

With `COc1ccc(-c2cc(/C=C/C(=O)c3cc(OC)c(OC)c(OC)c3)[nH]n2)cc1OC`, the growth was 4.09% (active).

As for `CC(=O)N1N=C(c2ccc(Cl)cc2)CC1c1sc(Cl)nc1Cl` (stereo not drawn), the growth was 93.4%.

In the case of `O=C1/C(=C/c2ccc([N+](=O)[O-])s2)Oc2ccccc21`, the growth is -13% (active).

With `CN(C)Cc1cn(-c2ncc(-c3ccc(C(F)(F)F)cc3)c(NC3CCCCCC3)n2)nn1`, the growth was 80.6%.

For the molecule `CSCCCNC(=O)c1ccc2c(c1)/C(=C/c1[nH]c(C)cc1C)C(=O)N2`, the growth was 52.2%.

Regarding `Fc1cc(C(F)(F)F)ccc1-c1cncnc1NC1CCCCCC1`, the growth was 91.2%.

On to `CCOC(=O)N1C/C(=C/c2ccc(OC)cc2)C(=O)/C(=C/c2ccc(OC)cc2)C1`, for which the growth is 6.4% (active).

As for `COc1ccc2c(c1)N(CCO)C1=C(C(=O)OC1)C2c1cc(OC)c(OC)c(OC)c1` (stereo not drawn), the growth is 11.6%.

On to `Cc1cccc(C)c1NC(=O)c1sc2nc3c(cc2c1N)C(=O)CCC3`, for which the growth was 66.5%.

As for `COc1ccc2c(c1OC)O/C(=C\c1ncc([N+](=O)[O-])n1C)C2=O`, the growth is 4.93% (active).

As for `COc1ccc(Oc2nc(NC3CCCC3)nc(Sc3ccc(OC)cc3)n2)cc1`, the growth was 53.2%.

In another assay the test system is MOLT-4 leukemia. The description is as above. Particulars: 10 µM.
As for `Cc1ccc(NC(=O)NC2CCCCC2)cc1`, the growth is 102%.

`Clc1ccc(Nc2ccnc(NCCNc3ccnc4cc(Cl)ccc34)n2)cc1`: the growth is -28% (active).

Regarding `COc1cc(Nc2ccnc(NCCCNc3ccnc4cc(Cl)ccc34)n2)cc(OC)c1`, the growth was -39.6% (active).

Turning to `c1ccc2c(-c3nc(N4CCOCC4)c4c5c(sc4n3)CCCCCC5)cccc2c1`, the growth was 97.2%.

As for `COc1ccc(S(=O)(=O)Nc2c(/C=C\c3cc(OC)c(OC)c(OC)c3)ccc(OC)c2O)cc1`, the growth was 8.7% (active).

For `COc1ccc2nc3cc(Cl)ccc3c(NCCNCC(C)O)c2c1` (stereo not drawn), the growth was 11.7%.

For the molecule `COc1ccc(-c2cc(/C=C3\C(=O)Nc4ccc(Cl)cc43)[nH]n2)cc1OC`, the growth is 57.5%.

Turning to `Cc1nc2c(c(=O)[nH]1)OCN(Cc1ccccc1)C2`, the growth is 95.9%.

`COc1cc(NC(=O)c2sc3nc4c(cc3c2N)C(O)CCC4)cc(OC)c1` (stereo not drawn): the growth is 63.1%.

Take `CC/C(=C(/c1ccc(OCCN(C)C)cc1)c1ccc(OC(=O)CCCCC(=O)c2c(C)[nH]c(/C=C3\N=C(c4ccc[nH]4)C=C3OC)c2C)cc1)c1ccccc1`: the growth was 26.7%.

For `c1ccc(CP(Cc2ccccc2)c2ccccc2)cc1`, the growth is 92.5%.

On to `COc1cc(-c2cc(/C=C/C(=O)c3ccc(N)cc3)[nH]n2)cc(OC)c1OC`, for which the growth is 3.34% (active).

As to `CC(C)(Cl)CCC1=C(Cl)C(=O)c2ccccc2C1=O`, the growth is -16.2% (active).

With `COc1ccc(-c2nn(-c3cccc(NC(=O)Nc4ccccc4)c3)cc2-c2ccncc2)cc1Cl`, the growth was -2.67% (active).

For `O=C(c1cccs1)c1ccccc1Cc1ccccc1`, the growth was 92.5%.

Consider `FC(F)(F)c1ccc(-c2cnc(Cl)nc2N2CCC3(CC2)OCCO3)cc1`, for which the growth was 74%.

For `COc1ccc(-c2nsc3c2NC(=O)CC3c2ccc(F)cc2)cc1` (stereo not drawn), the growth is 21.7%.

Take `Nc1ccc2c(c1)C1(CCC2)NC(=O)NC1=O` (stereo not drawn): the growth was 98.8%.

With `O=C(Nc1cccc(-n2cc(-c3ccncc3)c(-c3cc(O)cc(Cl)c3)n2)c1)c1ccc(N2CCOCC2)c(C(F)(F)F)c1`, the growth is -29.7% (active).

For the molecule `COc1cc2cc3c(nc2cc1OC)CCN3Cc1ccc(NC(=O)Nc2cc(C(F)(F)F)cc(C(F)(F)F)c2)cc1`, the growth was 36.9%.

`COc1ccc(-c2nn(-c3cccc(NC(=O)c4cccc(C(F)(F)F)c4)c3)cc2-c2ccncc2)cc1Cl`: the growth was 24%.

As to `COc1ccc(-c2nc3sccn3c2-c2nc3c([nH]2)C(=O)c2ccccc2C3=O)cc1`, the growth is 76%.

For `O=C1/C(=C\c2ccccc2)CN(C(=O)c2ccccc2)C/C1=C\c1ccccc1`, the growth was 2.87% (active).

Regarding `CCOC(=O)C1(CC(C)C)CCOC1=O` (stereo not drawn), the growth is 100%.

Take `CCOC(=O)N1C/C(=C/c2ccc(Cl)cc2)C(=O)/C(=C/c2ccc(Cl)cc2)C1`: the growth is 21.5%.

Take `CCN1CCCC1CNC(=O)c1ncc(-c2ccc(C(F)(F)F)cc2)c(NC2CCCCCC2)n1` (stereo not drawn): the growth was 66.3%.

Take `CCOC(=O)N/N=C\C(C)=N\NC(=O)OCC`: the growth was 101%.

Turning to `Cc1cc2c(C)c3cc(C)c(N)cc3nc2cc1N`, the growth was -7.23% (active).

Take `COc1ccc(-c2cc(/C=C/C(=O)c3cc(OC)c(OC)c(OC)c3)[nH]n2)cc1OC`: the growth is 3.41% (active).

With `CC(=O)N1N=C(c2ccc(Cl)cc2)CC1c1sc(Cl)nc1Cl` (stereo not drawn), the growth is 77.6%.

For the molecule `O=C1/C(=C/c2ccc([N+](=O)[O-])s2)Oc2ccccc21`, the growth is -6.14% (active).

Turning to `CN(C)Cc1cn(-c2ncc(-c3ccc(C(F)(F)F)cc3)c(NC3CCCCCC3)n2)nn1`, the growth is 74.8%.

Take `CSCCCNC(=O)c1ccc2c(c1)/C(=C/c1[nH]c(C)cc1C)C(=O)N2`: the growth was 29.1%.

On to `Fc1cc(C(F)(F)F)ccc1-c1cncnc1NC1CCCCCC1`, for which the growth is 98.1%.

As to `CCOC(=O)N1C/C(=C/c2ccc(OC)cc2)C(=O)/C(=C/c2ccc(OC)cc2)C1`, the growth was 27.3%.

As to `COc1ccc2c(c1)N(CCO)C1=C(C(=O)OC1)C2c1cc(OC)c(OC)c(OC)c1` (stereo not drawn), the growth is 19.3%.

Consider `Cc1cccc(C)c1NC(=O)c1sc2nc3c(cc2c1N)C(=O)CCC3`, for which the growth is 96.2%.

For `COc1ccc2c(c1OC)O/C(=C\c1ncc([N+](=O)[O-])n1C)C2=O`, the growth is 1.01% (active).

Consider `COc1ccc(Oc2nc(NC3CCCC3)nc(Sc3ccc(OC)cc3)n2)cc1`, for which the growth is 40.2%.

These data come from PubChem BioAssay (NCI).
